Test results reported in PubChem BioAssay (NCI).
Compounds without any hit were thinned out: in the full panel of roughly 83,000, 20% have a hit.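 Results are percent growth after 48 hours of single-concentration exposure. 100 means growth as in untreated cells, lower positive values show inhibition; negative values down to -100 show cell death.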 A number with no mark means an inactive call. Calls of active or inactive are those of the source. How the source made its calls: active means growth percent below 10; inactive means the rest.

Key:
Experiment in all cases: NCI-60 one-dose screen, 48 h (100 = growth as untreated, 0 = no growth, -100 = all killed)
HT29 colon = details: 10 µM unless noted
SNB-75 CNS = details: 10 µM unless noted
SNB-19 CNS = details: 10 µM unless noted
U251 CNS = details: 10 µM unless noted
PC-3 prostate = details: 10 µM unless noted
SK-MEL-5 melanoma = details: 10 µM unless noted
UACC-62 melanoma = details: 10 µM unless noted
LOX IMVI melanoma = details: 10 µM unless noted
SK-MEL-28 melanoma = details: 10 µM
SK-MEL-2 melanoma = details: 10 µM unless noted

Row | Compound | growth (HT29 colon) | growth (SNB-75 CNS) | growth (SNB-19 CNS) | growth (U251 CNS) | growth (PC-3 prostate) | growth (SK-MEL-5 melanoma) | growth (UACC-62 melanoma) | growth (LOX IMVI melanoma) | growth (SK-MEL-28 melanoma) | growth (SK-MEL-2 melanoma)
1 | CC(C)c1ccc(S(=O)(=O)NC(=O)NC2CCCC2)cc1 | 108% | 101% | 100% | 101% | 99.9% | 101% | 94.7% | 97.7% | 103% | 110%
2 | COc1ccc(/C=C2\CCC/C(=C\c3ccc(OC)c(OC)c3)C2=O)cc1OC | 1.7% (active) | 0.689% (active) | 37.8% | 12.3% | 40.8% | 5.95% (active) | -2.18% (active) | -35% (active) | – | 86.4%
3 | Cn1c(=O)n(C)c2cc(CNCCNc3ccnc4cc(Cl)ccc34)ccc21 | 6.95% (active) | 69.6% | 89% | 51.5% | 64.2% | 72.3% | -46.8% (active) | 9.85% (active) | -36.1% (active) | 65.7%
4 | COc1ccc(C2C3=C(COC3=O)N(CCO)c3cc4c(cc32)OCCO4)cc1 (centres undefined) | 50.7% | 60.4% | 81.2% | 87% | 72.9% | 60.8% | 72.4% | 77.4% | – | 95%
5 | CC(=O)c1ccc(NC(=O)Nc2ccc(S(=O)(=O)Nc3ccc(Cl)nn3)cc2)cc1 | 111% | 86.4% | 95.8% | 103% | 104% | 100% | 92% | 99% | 107% | 108%
6 | CN(C)CCNc1cc(-c2ccccc2)nc2ccccc12 | -42.2% (active) | -69.3% (active) | 54.2% | -69% (active) | -38.5% (active) | -74.3% (active) | -75.9% (active) | -84% (active) | -90.7% (active) | -45.2% (active)
7 | O=C(c1nc2ccccc2[nH]1)C1C(c2ccc(F)cc2)C2CC3CCCCC3N2[C@@]12C(=O)Nc1ccc(Cl)cc12 (some centres undefined) | 24.9% | 36.7% | 54.1% | 51.2% | 35.4% | 47.3% | 55.1% | 46% | 61% | 65.8%
8 | Cc1ccc2c(n1)C(=O)C(Oc1ccc(Br)cc1)=CC2=O | 97.6% | 82.2% | 96.6% | 94.5% | 95% | 93.6% | 95.9% | 84.2% | 116% | 91.7%
9 | Nc1cccc(Nc2cc(S(=O)(=O)O)c(N)c3c2C(=O)c2ccccc2C3=O)c1 | 96.3% | 82.2% | 101% | 95.5% | 100% | 103% | 106% | 85% | – | 100%
10 | Cc1[nH]c2ccccc2c(=O)c1CC=C(Cl)Cl | -59.8% (active) | 63.1% | 56.7% | 18.9% | 43.6% | 72.2% | 63.9% | 3.09% (active) | 74.8% | 46.2%
11 | NCCNc1nc2ccccc2c2c(=O)c3cc(F)cc(Cl)c3sc12 | -64.3% (active) | 44.6% | 81.4% | -84.3% (active) | -70.4% (active) | 85.5% | 44.8% | -92.1% (active) | -89.8% (active) | 99.1%
12 | Cc1ccc2cccc(Oc3ccc(Nc4ncnc5onc(-c6ccccc6)c45)cc3)c2n1 | 57.2% | 78.1% | 92.3% | 70% | 58.5% | 46.3% | 63.8% | 56.5% | 80.1% | 94%
13 | O=S(=O)(c1ccc(NC(=S)NC23CC4CC(CC(C4)C2)C3)cc1)N1CCCCC1 | 94.1% | 93.3% | 99.9% | 85.2% | 8.79% (active) | 87.7% | 80.8% | 96.9% | 95% | 106%
14 | COc1cc(C(=O)O/N=C(\N)Cc2cccc3ccccc23)cc(OC)c1OC | -74.3% (active) | -19.4% (active) | 68.2% | -67.8% (active) | 27.6% | -97.9% (active) | -88.3% (active) | -81.9% (active) | -97% (active) | -80.9% (active)
15 | Cc1ccc(S(=O)c2ccc([N+](=O)[O-])c3nonc23)cc1 (centres undefined) | 93.8% | 112% | 117% | 96.4% | 92.6% | 100% | 108% | 73.6% | 105% | 112%
16 | COc1cc(/C=C2\CN(C)C/C(=C\c3cc(CN4CCOCC4)c(O)c(OC)c3)C2=O)cc(CN2CCOCC2)c1O | 6.39% (active) | 26.3% | 58.5% | 20.7% | 60.8% | 72.3% | 35.8% | 11.7% | 77.3% | 72.2%
17 | O=C(O)c1cn(C2CC2)c2cc(N3CCN(C(=O)C[n+]4ccccc4)CC3)c(F)cc2c1=O | 109% | 97.2% | 99.4% | 92.4% | 106% | 101% | 105% | 98.1% | 112% | 96.5%
18 | CCOc1cccc(/C=N/NC(=O)C(=O)Nc2cccc(C(F)(F)F)c2)c1O | 41.3% | 68.1% | 41.3% | 22.9% | 44.5% | -25.5% (active) | 2.68% (active) | 6.47% (active) | 44.6% | 36.9%
19 | CCC1=C[C@@H]2CN(C1)Cc1c([nH]c3ccccc13)[C@@](C(=O)OC)(c1cc3c(cc1OC)N(C)[C@H]1[C@@](O)(C(=O)OC)[C@H](OC(C)=O)[C@]4(CC)[C@@H]5C[C@@H]5CN5CC[C@]31[C@@H]54)C2 | -23.3% (active) | 3.05% (active) | 55.7% | 7.9% (active) | 22.5% | -79.9% (active) | 12.6% | 3.68% (active) | 14.4% | 10.4%
20 | COc1cc(/C=C/C(=O)c2ccc(Nc3nc(NCCO)nc(N4CCOCC4)n3)cc2)cc(OC)c1OC | 5.79% (active) | 10.4% | 30.5% | 14.6% | 31% | 10.5% | -31.7% (active) | 11.1% | 48.4% | 50.6%
21 | COc1ccc(OC)c(/C=C/C(=O)c2c(C)nc3ccccc3c2/C=C/c2ccccc2)c1 | 37.2% | 59.2% | 80.9% | 54.1% | 59.4% | 82.9% | 50.1% | 42.8% | 95.1% | 72.2%
22 | CCCCCCc1cc2cc(-c3nc4ccccc4[nH]3)c(=Nc3ccccc3C)oc2cc1O | 2.75% (active) | 47.8% | 71.7% | 34% | 37.6% | 41.7% | 54.5% | 25.5% | -10.3% (active) | 47.2%
23 | CCOc1c(Br)cc(C2C(C(=O)OC)=CN(C)C=C2C(=O)OC)cc1OC | 6.47% (active) | 47.3% | 89% | 51% | 60.7% | 19.6% | 71.3% | 54.9% | – | 65.7%
24 | COc1ccccc1C(=O)O/N=C(\N)Cc1cccc2ccccc12 | 77.7% | 67% | 87.7% | 90.9% | 78.6% | 70.4% | 83.3% | 70.6% | 114% | 89.6%
25 | COc1cc(C2C3=C(COC3=O)N(CCO)c3cc4c(cc32)OCCO4)cc(OC)c1O (centres undefined) | 3.06% (active) | -17.9% (active) | 26.8% | 19.7% | 27.2% | 12.9% | 33.5% | 33% | – | 76.5%
26 | CCOC(=O)C1=C(C)c2ccc(OC)c(OC)c2C1 | 95% | 89.9% | 104% | 90.4% | 102% | 96.3% | 98.5% | 96.1% | – | 89.5%
27 | COC(=O)/C(CCC=C(C)C)=C1\[C@@H](OC(C)=O)C[C@@]2(C)[C@H]1CC(=O)N[C@H]1[C@@]3(C)CCNC(=O)[C@@H](C)[C@@H]3CC[C@@]12C | 102% | 96.2% | 98.6% | 102% | 97.8% | 95.4% | 96.3% | 97.9% | 106% | 106%
